Experimental data taken from the supplement of paper PMC10681739.

Tests used:
ETS1 [1] = target: T1, ETS1 (UniProt P14921); test: ETS1 binding intensity (PBM fluorescence), ETS1 alone (arbitrary fluorescence units); higher = stronger binding; details: ETS1 concentration 1 nM; RUNX1 concentration 0 nM
T1 sequence: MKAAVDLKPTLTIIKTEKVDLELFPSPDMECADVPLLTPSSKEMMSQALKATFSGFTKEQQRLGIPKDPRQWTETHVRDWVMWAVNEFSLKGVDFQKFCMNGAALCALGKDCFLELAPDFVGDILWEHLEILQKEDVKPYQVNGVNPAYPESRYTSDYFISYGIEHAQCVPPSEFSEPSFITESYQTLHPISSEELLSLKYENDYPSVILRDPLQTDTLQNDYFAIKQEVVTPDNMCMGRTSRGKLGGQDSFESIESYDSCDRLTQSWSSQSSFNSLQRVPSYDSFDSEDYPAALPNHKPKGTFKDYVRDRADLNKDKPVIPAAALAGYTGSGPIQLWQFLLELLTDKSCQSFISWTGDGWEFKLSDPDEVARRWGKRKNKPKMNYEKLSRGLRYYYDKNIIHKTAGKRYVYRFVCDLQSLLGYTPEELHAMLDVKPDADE

RUNX1 [2] = target: RUNX1 (UniProt Q01196); test: RUNX1 binding intensity (PBM fluorescence), RUNX1 alone (arbitrary fluorescence units); higher = stronger binding; details: RUNX1 concentration 2 nM; ETS1 concentration 0 nM
Description: (§1)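 Cooperative gcPBM on 36-bp genomic probes with neighbouring ETS1 and RUNX1 sites. Recombinant human RUNX1 (2 nM) was incubated alone or with ETS1 (25 nM) and detected with anti-RUNX1 antibody plus Alexa488 secondary. Values are medians over 4 replicate spots; the RUNX1+ETS1 data were normalised to the RUNX1-only data. The probes sit in constant array flanks that are not printed.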

ETS1 [3] = target: T1, ETS1; test: ETS1 binding intensity (PBM fluorescence) in presence of RUNX1, normalised to ETS1-only experiment (arbitrary fluorescence units); higher = stronger binding; details: ETS1 concentration 1 nM; RUNX1 concentration 25 nM
RUNX1 [4] = target: RUNX1 (UniProt Q01196); test: RUNX1 binding intensity (PBM fluorescence) in presence of ETS1, normalised to RUNX1-only experiment (arbitrary fluorescence units); higher = stronger binding; details: RUNX1 concentration 2 nM; ETS1 concentration 25 nM
Description: as §1
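Throughout, for RUNX1 binding intensity (PBM fluorescence) in presence of ETS1, normalised to RUNX1-only experiment: Full-length recombinant human ETS1 or RUNX1 bound to double-stranded 36-bp genomic probes on microarrays, detected by protein-specific primary antibody and Alexa488 secondary, spot fluorescence as median of four replicate spots.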
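Throughout, for RUNX1 binding intensity (PBM fluorescence), RUNX1 alone: Full-length recombinant human RUNX1 bound to double-stranded 36-bp genomic probes on a high-density microarray, scored as Alexa488 fluorescence per spot via anti-RUNX1 antibody, median of four replicate spots.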

Chain of RUNX1 (Q01196 whole entry): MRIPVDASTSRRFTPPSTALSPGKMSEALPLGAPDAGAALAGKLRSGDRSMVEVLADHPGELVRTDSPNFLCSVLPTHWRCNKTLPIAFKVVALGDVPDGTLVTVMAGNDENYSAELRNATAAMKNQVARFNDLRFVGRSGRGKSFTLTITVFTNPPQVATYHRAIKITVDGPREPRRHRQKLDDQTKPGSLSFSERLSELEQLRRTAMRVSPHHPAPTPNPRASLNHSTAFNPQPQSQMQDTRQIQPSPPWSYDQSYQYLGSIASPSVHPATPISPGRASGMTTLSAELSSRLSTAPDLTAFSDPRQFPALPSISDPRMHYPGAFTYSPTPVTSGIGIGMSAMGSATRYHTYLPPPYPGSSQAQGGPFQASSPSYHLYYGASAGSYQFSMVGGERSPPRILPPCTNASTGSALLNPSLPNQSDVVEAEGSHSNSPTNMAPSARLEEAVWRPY

| Sequence | ETS1 binding intensity (ETS1 [1]) | RUNX1 binding intensity (RUNX1 [2]) | ETS1 binding intensity (ETS1 [3]) | RUNX1 binding intensity (RUNX1 [4]) |
| --- | --- | --- | --- | --- |
| CCAGCCACTTCCGCTCGTCCGCCTAATACCGCGCCT | 2130 | 1420 | 2430 | 4930 |
| CGGGACACAGGAAGCCGTTGTGGGGCCCCGGGGCCA | 1960 | 711 | 1970 | 982 |
| CCCCTTAGCACAGGATGTGGTCTTTGCATCTTCATT | 4640 | 1040 | 7360 | 2960 |
| GAGGGGTGGGGGAGGAAGGCTGCGGTTTCTGCTGGG | 390 | 8430 | 2180 | 11100 |
| TCGTGAAAAAGGAAGTGGATAAAGTGGTTACGGCAA | 2040 | 792 | 3260 | 1460 |
| CTGTGCGAGGCAGGATGTGGTCTCCCGCCACCAGGG | 5450 | 788 | 13800 | 3160 |
| GGGATCTACTTCCTCTCTCGGCCGCGGCCGCAGCAC | 790 | 792 | 1150 | 1730 |
| AGGCCCACCTGCTGCGGATGTGGTCTCTGTGTGTGC | 2340 | 774 | 6240 | 1340 |
| GCAAGGCAACAGGAAATTGTGGGGAAATTTTAAAAA | 3930 | 770 | 6190 | 1070 |
| CTCCCACATCCGAAGCGGCGCAACCCACAACAGCCT | 445 | 1120 | 344 | 1620 |
| CCAAAATTGCCACGGAAACCACATCTTTCAGGCGAG | 486 | 1520 | 687 | 1620 |
| GGGCAGGGCATTTCCTTTGTGGCTGGTGCTCACGGA | 493 | 710 | 413 | 1360 |
| CCTTTACGTTTTCCTGTTGCGGGTTCTATCGCTCTG | 506 | 1600 | 592 | 3260 |
| TACCAACAGGAATCTTTGGGGTCTAAACCGCAAACA | 481 | 3800 | 2160 | 5090 |
| GTTCTCCTTCCTGTGCCGAGTGTGGTTTGCTATCAA | 580 | 1250 | 622 | 2400 |
| ACCATATCCTGAGAATGAACCATGTGGTGGATGCAC | 519 | 795 | 487 | 1270 |
| CGGTTCCGGCGCCTGAAGTTTTAGCTGCGGTGGCGG | 347 | 794 | 676 | 1720 |
| CTCCCCCTTTTTTTCCTGTGGTTTCATTGCATGTTG | 454 | 6430 | 566 | 4190 |
| GCCGTGGGTACGACCGGAAGCCGCAGGTGGGTGAAG | 18000 | 772 | 35000 | 1540 |
| GGGCAGGAAGGAAGAGGGCTCCTCCCCACAAGCTCT | 437 | 738 | 492 | 862 |

| Sequence | ETS1 binding intensity (ETS1 [1]) | RUNX1 binding intensity (RUNX1 [2]) | ETS1 binding intensity (ETS1 [3]) | RUNX1 binding intensity (RUNX1 [4]) |
| --- | --- | --- | --- | --- |
| CAGGCTGCTTCCGGCGCGCGGCAGAGCGGTCAGAGC | 990 | 714 | 1160 | 1700 |
| ACAACCCGGAAGTTGGCGCAGCGCGGTTGCCAATGG | 4350 | 671 | 4910 | 1300 |
| CCCAGGCTTCCGGGTTGAATATGTGGGCTGAGGCGA | 455 | 819 | 415 | 1420 |
| ATCTCCACATCCTCCCCATCGACCGCATGGTTTACC | 439 | 1970 | 653 | 3450 |
| GTTTCATGTTAAGTAGGATGTGGTCAGTTAGCTTCG | 851 | 1120 | 5410 | 1290 |
| AGAGGCAGCTTCCGGAGACTGCTCTGTGGCCAGTTT | 794 | 711 | 1070 | 1310 |
| GTTCTCCACATCCTGTTCCGTAGCTGTGGTGCACCG | 1600 | 3060 | 1780 | 8880 |
| ATTTTTCCTTCCTTCTCCCGTCCCCGCAGAGTGCAA | 507 | 1540 | 465 | 1520 |
| ACCAACCGGAAGTGATCGTGTTGTGGCCGAAGGAGG | 16100 | 785 | 18100 | 1590 |
| GAAATGAAGGCCGGATGTCAGTAACCACAAACGAGC | 7620 | 1040 | 47500 | 11000 |
| TTCATTTCTACCTTCCTGTGGTCTTTTTGCCTCCGA | 512 | 1860 | 470 | 2320 |
| CAAACAGGTTCCGGCCGGACTACAGCGCCCACAATG | 432 | 712 | 460 | 1080 |
| TGTTTTTGTTTCCGTTTACAAACCACAACAAAGGTG | 736 | 2390 | 1620 | 4730 |
| CCTAGAACCGGAAGAGAAAGGGGCTGCGGTGCAGCA | 1680 | 845 | 6270 | 1420 |
| CATAGGAAGTGCTCAGCTCTCCTCCACCGCAAGTTT | 452 | 806 | 2190 | 879 |
| TGTCGTACATTTCCGCCTTGTGGGCACAATCTGATT | 965 | 971 | 1280 | 1950 |
| TGCCTCCTCGTCACAGGATGTGGTCGCTGCACCCTG | 5200 | 788 | 16000 | 1700 |
| CCCACTGATAAGACAGGATGTGGTAAAGAAGCCAGC | 5700 | 776 | 22800 | 6790 |
| TTCAATCACAGGAAACAGACGTCACCCACAGACCTA | 1090 | 794 | 2200 | 983 |
